Experimental data from ChEMBL document CHEMBL3988442, “University of Dundee, Small-Polar-MMV Screening Library” (2021).
For some of these results: Results with a measured potency or affinity are listed apart.

Tests used:
Design in all cases: scale not given: direction of the effect not stated beside the values
[1] = molecular target: Protein translocase subunit SecA (Escherichia coli (strain K12)) (UniProt P10408); assay: Assay to Identify E. coli SecA ATPase Inhibitors; assay type: functional; conditions: 30 µM
Protein translocase subunit SecA (Escherichia coli (strain K12)), sequence (P10408 whole entry): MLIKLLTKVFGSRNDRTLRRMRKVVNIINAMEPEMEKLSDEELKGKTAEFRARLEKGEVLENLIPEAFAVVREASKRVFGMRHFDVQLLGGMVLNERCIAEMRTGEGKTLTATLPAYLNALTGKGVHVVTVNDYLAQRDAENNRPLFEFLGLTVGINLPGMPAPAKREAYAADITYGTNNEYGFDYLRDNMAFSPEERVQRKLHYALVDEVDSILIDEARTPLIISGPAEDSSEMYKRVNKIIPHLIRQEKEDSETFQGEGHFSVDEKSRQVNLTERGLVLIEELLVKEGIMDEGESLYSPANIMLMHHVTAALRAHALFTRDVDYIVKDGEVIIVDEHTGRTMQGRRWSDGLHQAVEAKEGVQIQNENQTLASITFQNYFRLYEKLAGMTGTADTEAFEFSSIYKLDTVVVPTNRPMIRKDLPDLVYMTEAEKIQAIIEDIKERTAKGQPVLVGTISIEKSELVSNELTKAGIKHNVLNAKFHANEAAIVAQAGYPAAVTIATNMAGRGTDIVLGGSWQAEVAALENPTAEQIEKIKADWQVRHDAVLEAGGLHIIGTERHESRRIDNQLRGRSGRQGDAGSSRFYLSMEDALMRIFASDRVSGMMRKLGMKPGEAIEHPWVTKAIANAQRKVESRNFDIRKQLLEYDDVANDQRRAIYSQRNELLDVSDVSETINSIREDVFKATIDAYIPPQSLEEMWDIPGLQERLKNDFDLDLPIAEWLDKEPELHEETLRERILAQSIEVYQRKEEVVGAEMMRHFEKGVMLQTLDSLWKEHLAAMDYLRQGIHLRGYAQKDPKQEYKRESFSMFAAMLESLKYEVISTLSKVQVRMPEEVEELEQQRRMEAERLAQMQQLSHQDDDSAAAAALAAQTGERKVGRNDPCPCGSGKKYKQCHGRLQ

[2] = molecular target: T1, Ubiquitin-activating enzyme e1, putative (Leishmania donovani (strain BPK282A1)) (UniProt E9BSI1); assay: Leishmania donovani Ubiquitin Activating Enzyme (LdE1); assay type: functional; conditions: 30 µM
T1 sequence (whole entry): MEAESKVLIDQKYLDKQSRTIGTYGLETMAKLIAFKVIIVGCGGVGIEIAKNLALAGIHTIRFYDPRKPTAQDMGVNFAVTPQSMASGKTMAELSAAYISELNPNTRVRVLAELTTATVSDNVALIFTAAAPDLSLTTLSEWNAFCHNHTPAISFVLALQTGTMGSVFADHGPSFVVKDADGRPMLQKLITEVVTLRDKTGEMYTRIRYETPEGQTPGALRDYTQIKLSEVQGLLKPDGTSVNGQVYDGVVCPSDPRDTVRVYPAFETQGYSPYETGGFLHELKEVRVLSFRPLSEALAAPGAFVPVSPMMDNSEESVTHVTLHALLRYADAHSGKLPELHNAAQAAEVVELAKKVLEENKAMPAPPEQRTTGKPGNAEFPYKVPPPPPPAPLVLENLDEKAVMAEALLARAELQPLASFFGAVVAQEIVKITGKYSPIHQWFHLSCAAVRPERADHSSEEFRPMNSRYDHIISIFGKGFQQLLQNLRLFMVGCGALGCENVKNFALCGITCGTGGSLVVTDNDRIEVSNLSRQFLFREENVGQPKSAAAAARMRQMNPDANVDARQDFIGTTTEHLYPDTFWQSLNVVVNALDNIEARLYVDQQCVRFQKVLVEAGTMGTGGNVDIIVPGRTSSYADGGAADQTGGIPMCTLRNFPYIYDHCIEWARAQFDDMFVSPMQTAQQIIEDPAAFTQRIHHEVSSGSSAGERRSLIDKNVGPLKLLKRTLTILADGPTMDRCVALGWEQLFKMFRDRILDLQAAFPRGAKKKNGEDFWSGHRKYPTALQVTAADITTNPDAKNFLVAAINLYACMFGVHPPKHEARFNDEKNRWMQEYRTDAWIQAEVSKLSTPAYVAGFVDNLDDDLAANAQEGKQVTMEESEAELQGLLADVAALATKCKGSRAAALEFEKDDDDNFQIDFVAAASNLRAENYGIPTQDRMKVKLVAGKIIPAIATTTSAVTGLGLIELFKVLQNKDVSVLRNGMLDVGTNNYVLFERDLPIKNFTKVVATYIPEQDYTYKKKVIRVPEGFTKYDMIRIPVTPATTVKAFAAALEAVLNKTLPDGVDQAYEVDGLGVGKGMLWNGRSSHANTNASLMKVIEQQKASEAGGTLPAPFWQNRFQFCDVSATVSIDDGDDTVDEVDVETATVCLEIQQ

[3] = molecular target: AMP-activated protein kinase, AMPK (Homo sapiens) (UniProt P54646+O43741+P54619+Q9UGJ0+Q9Y478+Q13131+Q9UGI9); assay: AMP-dependent Kinase enzyme assay. An in vitro enzyme assay that detects ADP turnover that is directly proportional to AMPK activity. This uses naive AMPK that is activated during the assay with MK-8722; assay type: functional; conditions: 30 µM
[4] = molecular target: Sialic acid-binding Ig-like lectin 9 (Homo sapiens) (UniProt Q9Y336); assay: Hs-Siglec9 ALPHAscreen SOP 20170721; conditions: 10 µM
Sialic acid-binding Ig-like lectin 9 (Homo sapiens), sequence (Q9Y336 whole entry): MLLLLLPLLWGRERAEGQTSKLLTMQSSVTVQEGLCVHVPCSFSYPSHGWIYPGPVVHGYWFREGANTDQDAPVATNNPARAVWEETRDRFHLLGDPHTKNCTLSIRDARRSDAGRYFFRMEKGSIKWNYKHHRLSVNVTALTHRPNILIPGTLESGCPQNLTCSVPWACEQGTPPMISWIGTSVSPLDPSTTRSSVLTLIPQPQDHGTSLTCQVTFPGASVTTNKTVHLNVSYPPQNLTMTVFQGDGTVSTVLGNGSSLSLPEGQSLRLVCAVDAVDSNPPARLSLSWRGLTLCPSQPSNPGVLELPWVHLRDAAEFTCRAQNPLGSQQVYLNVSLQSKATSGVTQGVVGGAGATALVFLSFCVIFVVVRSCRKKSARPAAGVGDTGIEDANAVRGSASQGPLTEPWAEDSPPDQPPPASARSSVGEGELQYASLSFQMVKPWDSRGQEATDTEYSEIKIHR

Trypanosoma cruzi = assay: Trypanosoma cruzi phosphomannomutase and mannose-1-phosphate guanylyltransferase assay; assay type: functional; conditions: 10 µM
[5] = molecular target: T2, Arginase-2, mitochondrial (Homo sapiens) (UniProt P78540); assay: in vitro enzyme assay to detect the production of urea directly proportional to the activity of Arginase II; assay type: functional; conditions: 33.3 µM; also: in the data most compounds retested in dose-response had high values
T2 sequence (whole entry): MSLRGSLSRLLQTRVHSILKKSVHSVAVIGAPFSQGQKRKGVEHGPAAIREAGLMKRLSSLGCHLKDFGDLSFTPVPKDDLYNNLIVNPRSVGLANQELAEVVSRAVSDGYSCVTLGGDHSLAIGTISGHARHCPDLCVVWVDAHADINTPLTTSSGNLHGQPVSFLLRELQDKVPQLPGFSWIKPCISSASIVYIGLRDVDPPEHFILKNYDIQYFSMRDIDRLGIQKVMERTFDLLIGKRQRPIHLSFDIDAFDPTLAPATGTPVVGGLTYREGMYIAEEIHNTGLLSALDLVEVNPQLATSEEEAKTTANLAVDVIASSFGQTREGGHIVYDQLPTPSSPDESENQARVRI

[6] = molecular target: T3, Proteasome subunit beta (Trypanosoma cruzi) (UniProt O96673); assay: Trypanosoma cruzi proteasome chymotrypsin-like activity (TcProtChymo) assay.; also: in the data most compounds retested in dose-response had high values; assay type: functional; conditions: 9.37 µM
T3 sequence (whole entry): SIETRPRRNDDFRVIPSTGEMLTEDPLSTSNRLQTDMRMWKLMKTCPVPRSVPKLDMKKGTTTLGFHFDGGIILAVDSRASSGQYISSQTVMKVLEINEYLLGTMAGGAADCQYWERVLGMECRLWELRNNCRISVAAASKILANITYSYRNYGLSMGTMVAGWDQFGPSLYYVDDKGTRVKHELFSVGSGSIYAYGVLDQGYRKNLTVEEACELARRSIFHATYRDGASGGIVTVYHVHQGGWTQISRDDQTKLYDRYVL

Homo sapiens = species: Homo sapiens; assay: To identify inhibition of the IFN signalling (Jak-Stat) pathway via expression of an eGFP reporter gene under the control of an IFN-stimulated response element (ISRE) containing MxA promoter.; assay type: functional; conditions: 30 µM
[7] = molecular target: T4, Tyrosyl-tRNA synthetase, putative (Trypanosoma cruzi (strain CL Brener)) (UniProt Q4DSP6); assay: Trypanosoma cruzi tyrosyl tRNA synthetase (TcYRS) _High Tyrosine SOP; assay type: functional; conditions: 30 µM; also: in the data most compounds retested in dose-response had high values
T4 sequence (whole entry): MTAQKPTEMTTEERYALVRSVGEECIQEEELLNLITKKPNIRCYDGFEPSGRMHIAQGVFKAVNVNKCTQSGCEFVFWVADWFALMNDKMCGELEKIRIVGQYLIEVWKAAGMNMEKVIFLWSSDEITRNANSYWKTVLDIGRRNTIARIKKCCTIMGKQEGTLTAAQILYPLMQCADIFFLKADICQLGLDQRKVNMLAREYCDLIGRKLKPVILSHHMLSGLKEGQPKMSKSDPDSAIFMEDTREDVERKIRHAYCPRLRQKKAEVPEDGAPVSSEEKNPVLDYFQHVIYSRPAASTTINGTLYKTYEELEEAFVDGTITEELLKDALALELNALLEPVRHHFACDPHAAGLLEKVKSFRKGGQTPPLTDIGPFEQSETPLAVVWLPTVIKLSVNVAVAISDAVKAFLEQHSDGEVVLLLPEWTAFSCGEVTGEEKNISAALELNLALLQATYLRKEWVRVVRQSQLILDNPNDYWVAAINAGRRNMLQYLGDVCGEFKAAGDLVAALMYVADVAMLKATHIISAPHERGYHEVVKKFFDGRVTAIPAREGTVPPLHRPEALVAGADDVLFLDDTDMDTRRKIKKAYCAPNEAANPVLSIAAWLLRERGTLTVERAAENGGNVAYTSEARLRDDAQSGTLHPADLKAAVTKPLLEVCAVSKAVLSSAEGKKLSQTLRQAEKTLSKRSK

[8] = molecular target: T4, Tyrosyl-tRNA synthetase, putative (Trypanosoma cruzi (strain CL Brener)); assay: Trypanosoma cruzi tyrosyl tRNA synthetase (TcYRS) SOP; assay type: functional; conditions: 30 µM
[9] = molecular target: Chromo domain-containing protein 1 (Saccharomyces cerevisiae (strain ATCC 204508 / S288c) (Baker's yeast)) (UniProt P32657); assay: ScCHD-1 Enzyme Inhibition Assay; assay type: functional; conditions: 30 µM; also: in the data most compounds retested in dose-response had high values
Chromo domain-containing protein 1 (Saccharomyces cerevisiae (strain ATCC 204508 / S288c) (Baker's yeast)), sequence (P32657 whole entry, the tested form may be a part): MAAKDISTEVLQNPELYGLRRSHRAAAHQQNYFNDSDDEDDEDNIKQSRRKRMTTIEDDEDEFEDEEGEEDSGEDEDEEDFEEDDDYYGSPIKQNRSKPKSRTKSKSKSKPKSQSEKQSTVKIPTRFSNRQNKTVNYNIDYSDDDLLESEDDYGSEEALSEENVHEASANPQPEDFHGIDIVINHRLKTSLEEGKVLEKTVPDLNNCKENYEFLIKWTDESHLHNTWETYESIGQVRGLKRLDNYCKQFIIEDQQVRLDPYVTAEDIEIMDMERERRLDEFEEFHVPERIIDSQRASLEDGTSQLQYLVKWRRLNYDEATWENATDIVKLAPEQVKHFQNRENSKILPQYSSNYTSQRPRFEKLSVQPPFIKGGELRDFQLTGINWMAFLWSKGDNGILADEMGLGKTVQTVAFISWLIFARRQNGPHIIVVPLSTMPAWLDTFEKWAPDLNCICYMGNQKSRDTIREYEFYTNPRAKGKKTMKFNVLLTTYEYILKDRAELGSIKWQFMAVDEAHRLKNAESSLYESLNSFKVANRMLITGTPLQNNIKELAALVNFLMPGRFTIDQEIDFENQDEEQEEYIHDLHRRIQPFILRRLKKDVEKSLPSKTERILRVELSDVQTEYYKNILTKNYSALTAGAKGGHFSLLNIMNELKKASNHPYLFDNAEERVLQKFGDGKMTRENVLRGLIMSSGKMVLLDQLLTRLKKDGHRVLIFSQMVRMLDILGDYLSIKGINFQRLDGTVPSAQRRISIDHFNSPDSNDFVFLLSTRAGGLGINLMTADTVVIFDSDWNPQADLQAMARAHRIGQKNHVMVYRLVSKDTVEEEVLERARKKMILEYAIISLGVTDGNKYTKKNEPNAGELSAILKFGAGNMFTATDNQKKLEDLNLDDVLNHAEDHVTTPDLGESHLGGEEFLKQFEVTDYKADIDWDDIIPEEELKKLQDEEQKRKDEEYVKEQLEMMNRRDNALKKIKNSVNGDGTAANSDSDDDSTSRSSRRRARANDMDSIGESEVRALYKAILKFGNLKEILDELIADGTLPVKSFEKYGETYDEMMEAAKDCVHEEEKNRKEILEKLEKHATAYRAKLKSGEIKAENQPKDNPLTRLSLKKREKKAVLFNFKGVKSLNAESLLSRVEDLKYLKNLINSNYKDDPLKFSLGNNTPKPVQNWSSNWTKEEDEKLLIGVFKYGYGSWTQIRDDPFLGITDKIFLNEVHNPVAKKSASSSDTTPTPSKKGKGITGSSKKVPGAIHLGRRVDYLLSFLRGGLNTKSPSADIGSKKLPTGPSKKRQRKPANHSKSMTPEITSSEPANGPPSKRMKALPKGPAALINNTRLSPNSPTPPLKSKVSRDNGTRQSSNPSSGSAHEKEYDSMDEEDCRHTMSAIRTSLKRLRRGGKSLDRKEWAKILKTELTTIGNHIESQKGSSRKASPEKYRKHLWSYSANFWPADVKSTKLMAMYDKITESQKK

SMILES	Percent Effect [1]	Percent Effect [2]	Percent Effect [3]	Percent Effect [4]	Percent Effect (Trypanosoma cruzi)	Percent Effect [5]	Percent Effect [6]	Percent Effect (Homo sapiens)	Percent Effect [7]	Percent Effect [8]	Percent Effect [9]
COc1ccc(-n2ccc(C(=O)N3CCC(C(N)=O)C3)n2)cc1 (stereo unspecified)	-7.71%	8.11%	-1.34%	6.17%	-4.55%	1.29%	-1.44%	16.4%	2.97%	3.66%	-1.19%
CCc1cc(NC2CCN(S(C)(=O)=O)CC2)n2nc(C)c(C)c2n1	0.159%	4.17%	4.89%	-1.11%	-4.37%	-2.21%	22.6%	5.75%	-10.5%	2.56%	-1.42%
Cc1ccc(C2CCCN2Cc2nc3c(cnn3C)c(=O)[nH]2)cc1C (stereo unspecified)	-4.42%	27.9%	-6.55%	-1.46%	5.19%	-1.52%	13.8%	4.19%	7.39%	24.1%	-5.15%
O=C(COCc1ccccc1Cl)N1CCCC(n2cccn2)C1 (stereo unspecified)	-4.85%	18.2%	6.5%	-7.66%	-1.08%	4%	20.4%	20.2%	2.86%	11.8%	-9.25%
CN(CC1(O)CCCCC1)C1CCCN(Cc2noc(C3CC3)n2)C1 (stereo unspecified)	-0.786%	26.3%	-8.18%	-11.1%	-3.46%	-1.08%	10.9%	10.4%	4.43%	13.6%	-3.04%
O=C1NCCN1C1CCN(Cc2ccccn2)CC1	-1.85%	0%	-5.58%	1.53%	-2.12%	1.91%	8.62%	0.116%	3.7%	2.44%	-3.18%
CC(NC(=O)NCCNc1cnccn1)c1cccs1 (stereo unspecified)	-1.5%	23.4%	1.73%	3.58%	2.81%	2.49%	3.21%	-20.8%	8.74%	24.4%	-11.5%
CCc1nc(CN(C)CC2CCN(CCO)CC2)no1	0.69%	2.7%	-8.99%	9.52%	6.56%	10%	-1.55%	-14.8%	2.65%	9.76%	-0.692%
COc1cccc(CN(C)C(=O)CSc2ccc3c(c2)OCCO3)c1	-7.29%	-10.5%	15.3%	0.77%	-0.876%	-2.37%	6.62%	6.47%	-4.25%	-15.6%	0.365%
c1csc(-c2nc(CNC3CCc4ncnn4C3)co2)c1 (stereo unspecified)	-3.96%	7.79%	-1.01%	1.84%	-5.24%	2.13%	4.22%	20.4%	2.91%	9.76%	-4.74%
COC(C(=O)N1CCCN(Cc2cscn2)CC1)c1ccccc1 (stereo unspecified)	-0.131%	21.1%	-3.46%	-3.88%	4.89%	-5.36%	23.2%	6.84%	5.39%	24.4%	-9.91%
